Targets with a hit are over-represented here; the source holds about 7,900 in all. About 0.6% of all pairs of compound and target were hits. A number with no mark means an inactive call.
Key:
Test in all cases: log2 fold change, soluble protein after heating vs DMSO (PISA); higher = thermal stabilisation; K562 cells, 10 uM, 30 min; active = over 0.2 and 3.5 SD of the protein, either way, in both replicates (recomputed)
bafetinib = compound: Cc1ccc(NC(=O)c2ccc(CN3CC[C@H](N(C)C)C3)c(C(F)(F)F)c2)cc1Nc1nccc(-c2cncnc2)n1 [bafetinib]
Method in brief: (§1)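 Soluble protein was defined as the supernatant after 21,000xg for 90 min. It came from K562 cells at 2×10^6 cells/mL given 10 μM compound for 30 min, heated in aliquots for 3 min across 48°C-58°C, pooled, and extracted in PBS with 0.5% NP-40 at 4°C, and was quantified by TMTpro 16plex LC-MS/MS with equalised channel sums. Thermal stability against control samples, from duplicates, is reported as log2 fold change.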

[1] = compound: Cc1cccc(CC(=O)N2CCc3c2ccc(-c2cn(C)c4ncnc(N)c24)c3F)n1
Method in brief: as §1

nilotinib = compound: Cc1cn(-c2cc(NC(=O)c3ccc(C)c(Nc4nccc(-c5cccnc5)n4)c3)cc(C(F)(F)F)c2)cn1 [nilotinib]
Method in brief: as §1

[2] = compound: Cc1nc(Nc2n[nH]c3c2CN(C(=O)N[C@H](CN(C)C)c2ccccc2)C3(C)C)c2sccc2n1
Method in brief: as §1

dasatinib = compound: Cc1nc(Nc2ncc(C(=O)Nc3c(C)cccc3Cl)s2)cc(N2CCN(CCO)CC2)n1 [dasatinib]
Method in brief: as §1

[3] = compound: Cc1ncc(-c2ccnc(Nc3ccc(S(C)(=O)=O)cc3)n2)n1C(C)C
Method in brief: as §1

[4] = compound: Cn1cc(-c2ccc3c(c2)CCN3C(=O)Cc2cccc(C(F)(F)F)c2)c2c(N)ncnc21
Method in brief: as §1

[5] = compound: Cn1cc(-c2ccc3nnc(C(F)(F)c4ccc5ncccc5c4)n3n2)cn1
Method in brief: as §1

tipifarnib = compound: Cn1cncc1[C@@](N)(c1ccc(Cl)cc1)c1ccc2c(c1)c(-c1cccc(Cl)c1)cc(=O)n2C [tipifarnib]
Method in brief: as §1

mubritinib = compound: FC(F)(F)c1ccc(/C=C/c2nc(COc3ccc(CCCCn4ccnn4)cc3)co2)cc1 [mubritinib]
Method in brief: as §1

[6] = compound: NC(=O)Nc1cc(-c2cccc(F)c2)sc1C(=O)N[C@H]1CCCNC1
Method in brief: as §1

[7] = compound: NC(=O)c1cnc(N[C@@H]2CCCC[C@@H]2N)nc1Nc1cccc(-n2nccn2)c1
Method in brief: as §1

[8] = compound: NC1(c2ccc(-c3nc4ccn5c(=O)[nH]nc5c4cc3-c3ccccc3)cc2)CCC1
Method in brief: as §1

[9] = compound: NCC(=O)Nc1ccc(-n2nc(C(F)(F)F)cc2-c2ccc3c(ccc4ccccc43)c2)cc1
Method in brief: as §1

entinostat = compound: Nc1ccccc1NC(=O)c1ccc(CNC(=O)OCc2cccnc2)cc1 [entinostat]
Method in brief: as §1

vorinostat = compound: O=C(CCCCCCC(=O)Nc1ccccc1)NO [vorinostat]
Method in brief: as §1

citarinostat = compound: O=C(CCCCCCNC(=O)c1cnc(N(c2ccccc2)c2ccccc2Cl)nc1)NO [citarinostat]
Method in brief: as §1

silmitasertib = compound: O=C(O)c1ccc2c(c1)nc(Nc1cccc(Cl)c1)c1ccncc12 [silmitasertib]
Method in brief: as §1

[10] = compound: O=C1NC(=O)C(c2cnc3ccccn23)=C1c1cn2c3c(cc(F)cc13)CN(C(=O)N1CCCCC1)CC2
Method in brief: as §1

[11] = compound: c1cc(OCCN2CCCCC2)cc(-c2n[nH]c3ccc(-c4nnc[nH]4)cc23)c1
Method in brief: as §1

UniProt P54709, sequence (P54709 whole entry, looked up): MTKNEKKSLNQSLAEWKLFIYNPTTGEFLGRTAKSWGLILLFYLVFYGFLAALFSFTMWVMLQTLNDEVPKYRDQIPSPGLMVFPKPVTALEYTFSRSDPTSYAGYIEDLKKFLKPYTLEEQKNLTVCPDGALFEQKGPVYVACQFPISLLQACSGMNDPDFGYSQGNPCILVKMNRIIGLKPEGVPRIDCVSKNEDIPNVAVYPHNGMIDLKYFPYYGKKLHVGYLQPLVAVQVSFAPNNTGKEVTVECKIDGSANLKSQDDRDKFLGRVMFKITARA
UniProt Q86UU0, sequence (Q86UU0 whole entry, looked up): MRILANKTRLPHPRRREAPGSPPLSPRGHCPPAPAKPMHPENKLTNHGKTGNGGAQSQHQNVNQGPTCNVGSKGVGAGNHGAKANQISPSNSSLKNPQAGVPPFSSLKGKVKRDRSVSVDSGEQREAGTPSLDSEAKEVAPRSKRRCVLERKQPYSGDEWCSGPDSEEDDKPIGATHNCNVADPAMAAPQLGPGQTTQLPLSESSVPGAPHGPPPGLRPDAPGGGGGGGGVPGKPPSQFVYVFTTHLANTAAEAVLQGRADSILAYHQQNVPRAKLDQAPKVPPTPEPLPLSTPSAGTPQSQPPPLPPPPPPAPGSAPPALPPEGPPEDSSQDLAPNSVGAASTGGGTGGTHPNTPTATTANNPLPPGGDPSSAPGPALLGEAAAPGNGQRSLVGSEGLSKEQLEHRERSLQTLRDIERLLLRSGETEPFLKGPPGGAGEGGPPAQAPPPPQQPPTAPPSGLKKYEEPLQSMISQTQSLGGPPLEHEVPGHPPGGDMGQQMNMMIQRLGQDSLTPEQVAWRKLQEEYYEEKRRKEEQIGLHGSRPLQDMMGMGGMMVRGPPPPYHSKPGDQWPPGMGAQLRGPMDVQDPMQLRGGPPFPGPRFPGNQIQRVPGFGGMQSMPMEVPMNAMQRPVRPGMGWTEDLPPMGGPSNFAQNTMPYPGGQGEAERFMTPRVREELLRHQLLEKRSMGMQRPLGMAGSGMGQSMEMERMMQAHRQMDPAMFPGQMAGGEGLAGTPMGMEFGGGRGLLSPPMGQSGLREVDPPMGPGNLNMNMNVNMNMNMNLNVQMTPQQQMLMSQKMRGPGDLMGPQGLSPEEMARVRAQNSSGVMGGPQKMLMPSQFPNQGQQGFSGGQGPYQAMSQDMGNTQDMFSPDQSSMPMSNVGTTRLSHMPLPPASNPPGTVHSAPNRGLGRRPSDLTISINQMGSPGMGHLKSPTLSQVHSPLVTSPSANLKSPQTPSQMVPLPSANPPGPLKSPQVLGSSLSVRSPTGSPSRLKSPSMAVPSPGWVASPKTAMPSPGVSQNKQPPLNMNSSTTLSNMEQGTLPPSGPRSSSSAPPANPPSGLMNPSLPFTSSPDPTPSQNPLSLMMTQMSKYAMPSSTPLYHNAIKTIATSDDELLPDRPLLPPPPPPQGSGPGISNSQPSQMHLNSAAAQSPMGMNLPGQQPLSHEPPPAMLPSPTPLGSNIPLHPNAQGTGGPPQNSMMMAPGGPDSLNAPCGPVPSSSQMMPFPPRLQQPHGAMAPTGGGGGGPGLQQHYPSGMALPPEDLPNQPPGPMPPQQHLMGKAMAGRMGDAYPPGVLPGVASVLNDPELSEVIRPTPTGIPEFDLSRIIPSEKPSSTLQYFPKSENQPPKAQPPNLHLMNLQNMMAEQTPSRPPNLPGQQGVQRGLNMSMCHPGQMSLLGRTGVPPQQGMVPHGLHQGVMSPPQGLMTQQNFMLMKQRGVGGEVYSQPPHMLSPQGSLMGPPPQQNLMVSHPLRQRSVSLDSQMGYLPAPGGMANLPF
UniProt P49748, sequence (P49748 whole entry, looked up): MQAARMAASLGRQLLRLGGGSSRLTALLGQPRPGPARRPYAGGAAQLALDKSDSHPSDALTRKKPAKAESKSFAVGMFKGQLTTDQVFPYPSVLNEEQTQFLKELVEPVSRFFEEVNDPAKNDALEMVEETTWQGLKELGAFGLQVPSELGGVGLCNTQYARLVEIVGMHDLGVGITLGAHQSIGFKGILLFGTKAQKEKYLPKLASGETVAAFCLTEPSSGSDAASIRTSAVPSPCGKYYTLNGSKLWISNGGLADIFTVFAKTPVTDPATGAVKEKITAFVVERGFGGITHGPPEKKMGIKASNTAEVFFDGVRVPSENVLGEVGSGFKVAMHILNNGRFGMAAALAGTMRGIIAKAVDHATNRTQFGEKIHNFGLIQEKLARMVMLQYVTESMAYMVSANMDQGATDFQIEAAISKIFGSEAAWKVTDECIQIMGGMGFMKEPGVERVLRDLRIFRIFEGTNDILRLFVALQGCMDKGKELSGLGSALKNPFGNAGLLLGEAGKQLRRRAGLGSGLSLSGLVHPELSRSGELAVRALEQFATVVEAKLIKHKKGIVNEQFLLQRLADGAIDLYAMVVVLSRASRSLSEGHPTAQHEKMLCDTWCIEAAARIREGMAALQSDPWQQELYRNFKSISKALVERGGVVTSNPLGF
UniProt P36405, sequence (P36405 whole entry, looked up): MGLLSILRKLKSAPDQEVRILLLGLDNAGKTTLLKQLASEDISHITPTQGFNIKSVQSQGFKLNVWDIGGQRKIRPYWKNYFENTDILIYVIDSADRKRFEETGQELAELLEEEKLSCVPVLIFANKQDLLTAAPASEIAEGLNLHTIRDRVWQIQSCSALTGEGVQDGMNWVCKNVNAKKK
UniProt Q9NRZ7, sequence (Q9NRZ7 whole entry, looked up): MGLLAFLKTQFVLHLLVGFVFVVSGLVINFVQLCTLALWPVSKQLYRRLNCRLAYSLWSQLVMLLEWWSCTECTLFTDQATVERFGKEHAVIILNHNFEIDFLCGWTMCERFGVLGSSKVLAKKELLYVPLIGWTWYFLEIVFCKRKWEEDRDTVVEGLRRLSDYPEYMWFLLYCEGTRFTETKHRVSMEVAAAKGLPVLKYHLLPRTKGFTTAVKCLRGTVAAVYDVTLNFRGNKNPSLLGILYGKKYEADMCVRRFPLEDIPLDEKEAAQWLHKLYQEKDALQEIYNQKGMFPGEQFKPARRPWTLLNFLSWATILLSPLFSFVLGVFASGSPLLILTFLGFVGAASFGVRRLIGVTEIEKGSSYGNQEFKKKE
UniProt Q96CW1, sequence (Q96CW1 whole entry, looked up): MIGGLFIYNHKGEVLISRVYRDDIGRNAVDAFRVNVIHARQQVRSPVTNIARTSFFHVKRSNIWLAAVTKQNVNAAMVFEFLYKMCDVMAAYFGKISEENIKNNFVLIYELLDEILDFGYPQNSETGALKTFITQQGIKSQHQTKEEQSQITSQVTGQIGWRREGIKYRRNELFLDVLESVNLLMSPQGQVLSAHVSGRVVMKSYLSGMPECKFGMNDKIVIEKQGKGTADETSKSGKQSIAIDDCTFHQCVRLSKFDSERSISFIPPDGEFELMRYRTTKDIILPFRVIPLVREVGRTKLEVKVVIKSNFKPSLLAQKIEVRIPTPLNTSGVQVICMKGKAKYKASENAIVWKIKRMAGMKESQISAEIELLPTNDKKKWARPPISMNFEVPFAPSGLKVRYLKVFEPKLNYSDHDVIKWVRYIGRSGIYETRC

Target | log2 fold change (bafetinib) | log2 fold change [1] | log2 fold change (nilotinib) | log2 fold change [2] | log2 fold change (dasatinib) | log2 fold change [3] | log2 fold change [4] | log2 fold change [5] | log2 fold change (tipifarnib) | log2 fold change (mubritinib) | log2 fold change [6] | log2 fold change [7] | log2 fold change [8] | log2 fold change [9] | log2 fold change (entinostat) | log2 fold change (vorinostat) | log2 fold change (citarinostat) | log2 fold change (silmitasertib) | log2 fold change [10] | log2 fold change [11]
AGPAT3 isoform 3 (UniProt Q9NRZ7) | -0.057 | 0.04 | -0.012 | 0.004 | -0.092 | -0.007 | 0.033 | 0.018 | -0.025 | 0.062 | 0.008 | -0.044 | -0.141 | -0.041 | 0.004 | 0.004 | 0.029 | 0.008 | -0.079 | -0.044
BCL9L (UniProt Q86UU0) | 0.043 | 0 | -0.046 | -0.064 | 0.018 | 0.053 | -0.013 | -0.031 | 0.014 | 0.026 | 0.037 | -0.009 | 0.03 | 0.021 | -0.002 | 0.012 | 0.017 | -0.038 | -0.045 | 0.241 (active)
ACADVL isoform 3 (UniProt P49748) | -0.093 | 0 | 0.032 | 0.02 | -0.016 | -0.007 | 0.022 | 0.026 | -0.01 | 0.071 | -0.025 | -0.036 | -0.021 | -0.032 | 0 | -0.019 | 0.043 | -0.015 | -0.014 | -0.028
AP2M1 (UniProt Q96CW1) | 0.042 | -0.012 | 0.012 | 0.031 | 0.048 | -0.02 | -0.013 | -0.004 | 0.02 | -0.035 | -0.293 (active) | 0.004 | 0.012 | -0.003 | -0.007 | 0.06 | -0.004 | 0.029 | -0.237 (active) | -0.209
ARL3 (UniProt P36405) | -0.024 | -0.029 | 0.011 | 0.006 | 0.001 | -0.003 | 0.022 | -0.018 | -0.034 | 0.029 | 0.02 | -0.005 | -0.051 | 0.006 | -0.024 | -0.013 | 0.05 | 0 | -0.001 | -0.022
ATP1B3 (UniProt P54709) | 0 | -0.039 | 0.06 | -0.003 | 0.027 | 0.021 | 0 | -0.02 | 0.065 | 0.043 | -0.065 | -0.011 | 0.066 | 0.004 | -0.041 | -0.007 | 0.037 | 0.002 | -0.057 | -0.088

From the supplement of paper PMC10849652
